The text below walks through data of PubChem BioAssay (NCI).

About 83,000 compounds went through this panel and 20% of them were active in at least one assay; those are over-represented in the sample as a whole.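 Compound tested at a single concentration for 48 hours in 96-well plates; a percent growth value below 10 was scored as active.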 A number with no mark means an inactive call. Activity calls are given as the source filed them.

Test systems include DU-145 prostate; K-562 leukemia; MALME-3M melanoma; MDA-MB-231 breast; RXF 393 renal; SF-268 CNS; SF-295 CNS; SF-539 CNS; UACC-257 melanoma; M14 melanoma.
What all share (experiment): NCI-60 one-dose screen, 48 h (100 = growth as untreated, 0 = no growth, -100 = all killed)
Common to all, as to conditions: 10 µM unless noted

As for `Cc1nc2cc(Nc3nc(NCCN)nc(Nc4ccc(F)cc4)n3)ccc2n1Cc1ccccc1`, the growth is 82.2% with DU-145 prostate; -36.8% (active) in the assay on K-562 leukemia; 93.5% in the assay with MALME-3M melanoma; 60.4% with MDA-MB-231 breast; 72% in the assay on RXF 393 renal; 71.8% in the assay on SF-268 CNS. Besides, the growth with SF-295 CNS is 79.8%; with SF-539 CNS it was 96%; with UACC-257 melanoma it was 90.5%; in the assay on M14 melanoma it was 81.6%.
In the case of `O=C1CN2CCC1C/C2=C\c1ccnc2c(Cl)cccc12` (stereo not given), the growth with DU-145 prostate is 111%; in the assay on K-562 leukemia it was 95.7%; in the assay with MALME-3M melanoma, 112%; in the assay on MDA-MB-231 breast, 90.1%; with RXF 393 renal, 107%; with SF-268 CNS, 101%. Also, the growth was 91.2% in the assay with SF-295 CNS, 110% in the assay on SF-539 CNS, 95.2% in the assay on UACC-257 melanoma and 103% with M14 melanoma.
Turning to `COc1ccc(OC)c2ncccc12`, the growth in the assay on DU-145 prostate was 112%; in the assay on K-562 leukemia, 96%; in the assay on MALME-3M melanoma, 89.7%; with MDA-MB-231 breast, 109%; in the assay on RXF 393 renal, 107%; with SF-268 CNS, 102%. Further, the growth is 95% with SF-295 CNS, 102% in the assay with SF-539 CNS, 110% with UACC-257 melanoma and 93.5% in the assay with M14 melanoma.
Turning to `COC(=O)c1c2c(c(C)[n+]([O-])c1C)C(=O)C=C(NCc1ccc(F)c(Cl)c1)C2=O`, the growth with DU-145 prostate was -99% (active); in the assay with K-562 leukemia, -7.41% (active); in the assay on MALME-3M melanoma, -98.3% (active); in the assay on MDA-MB-231 breast it was -25.6% (active); in the assay with RXF 393 renal it was -41.1% (active); in the assay on SF-268 CNS, -9.98% (active). The growth is -97.5% (active) in the assay with SF-295 CNS, -89.7% (active) with SF-539 CNS, -82.8% (active) with UACC-257 melanoma and -88.4% (active) in the assay with M14 melanoma.
For the molecule `COc1cc(/C=C/C(=O)C(=Cc2ccc(F)c(F)c2)C(=O)/C=C/c2ccc(O)c(OC)c2)ccc1O`, the growth in the assay with DU-145 prostate was 17.3%; in the assay on K-562 leukemia, 13.7%; with MALME-3M melanoma it was 51%; with MDA-MB-231 breast, 13.1%; in the assay on RXF 393 renal, -32.5% (active); with SF-268 CNS, 20%. Also, the growth is 53.7% with SF-295 CNS, 26.9% with SF-539 CNS, 47.3% in the assay with UACC-257 melanoma and 2.1% (active) in the assay on M14 melanoma.
For the molecule `O=[N+]([O-])c1cc2c(cc1Br)C1C(C3C2C(Cl)(Cl)C(Cl)=C(Cl)C3(Cl)Cl)C(Cl)(Cl)C(Cl)=C(Cl)C1(Cl)Cl` (stereo not given), the growth was 108% in the assay on DU-145 prostate; 105% in the assay with K-562 leukemia; 80.8% in the assay with MALME-3M melanoma; 108% in the assay with MDA-MB-231 breast; 96.9% with RXF 393 renal; 102% in the assay with SF-268 CNS. The growth with SF-295 CNS was 95.8%; with SF-539 CNS, 94.9%; in the assay on UACC-257 melanoma it was 92.9%; with M14 melanoma, 90.6%.
As to `C[C@]1(CO)C[C@@H](O)C[C@]2(C)[C@@H]1CC[C@@]13C[C@@H]4[C@@H](C[C@H]12)[C@]4(C)C3`, the growth in the assay with DU-145 prostate was 111%; in the assay with K-562 leukemia it was 101%; in the assay with MALME-3M melanoma, 94.4%; with MDA-MB-231 breast, 98%; in the assay on RXF 393 renal, 119%; in the assay with SF-268 CNS it was 100%. Further, the growth in the assay with SF-295 CNS is 104%; with SF-539 CNS it was 99.4%; with UACC-257 melanoma it was 106%; with M14 melanoma it was 94.8%.
For the molecule `CC(=O)OC[C@]1(C)C=C2C(=O)[C@](C)(O)C3(CC3)C(C)=C2[C@H]1OC(C)=O`, the growth in the assay on DU-145 prostate was 16.7%; in the assay with K-562 leukemia it was 93.1%; with MALME-3M melanoma, 111%; with MDA-MB-231 breast, 93.2%; with RXF 393 renal, 3.69% (active); in the assay on SF-268 CNS, 69.4%. For the same molecule, the growth was 83% in the assay on SF-295 CNS, 95.2% in the assay with SF-539 CNS, 106% with UACC-257 melanoma and 88.2% in the assay on M14 melanoma.
With `NS(=O)(=O)c1cc(Br)c2c(c1)S(=O)(=O)NCN2`, the growth was 108% with DU-145 prostate; 80.6% with K-562 leukemia; 121% in the assay on MALME-3M melanoma; 118% with MDA-MB-231 breast; 174% in the assay with RXF 393 renal; 103% in the assay on SF-268 CNS. Also, the growth in the assay on SF-295 CNS was 104%; with SF-539 CNS, 101%; in the assay on UACC-257 melanoma, 94.5%; in the assay with M14 melanoma it was 109%.
With `C=CC[P+](c1ccccc1)(c1ccccc1)c1ccccc1`, the growth in the assay with DU-145 prostate was 79.4%; in the assay on K-562 leukemia, 27.2%; with MALME-3M melanoma, 47.8%; in the assay on MDA-MB-231 breast it was 67.9%; with RXF 393 renal it was 95.3%; in the assay on SF-268 CNS, 79.2%. For the same molecule, the growth with SF-295 CNS is 80%; with SF-539 CNS, 61.1%; with UACC-257 melanoma, -3.34% (active); in the assay on M14 melanoma, 62.4%.
On to `Nc1nc(-c2ccnc(Cl)c2)nn1-c1nc2ccccc2s1`, for which the growth in the assay with DU-145 prostate is 115%; in the assay with K-562 leukemia it was 112%; in the assay with MALME-3M melanoma it was 97.3%; in the assay on MDA-MB-231 breast, 89.5%; with RXF 393 renal it was 108%; with SF-268 CNS, 100%. Moreover, the growth in the assay with SF-295 CNS was 101%; in the assay on SF-539 CNS, 98.5%; with UACC-257 melanoma, 113%; in the assay with M14 melanoma it was 101%.
As for `Fc1c[c-]c(-c2ccccn2)c(F)c1.Fc1c[c-]c(-c2ccccn2)c(F)c1.[Cl][Pt+].[Cl][Pt+].c1ccc([PH+](C[PH+](c2ccccc2)c2ccccc2)c2ccccc2)cc1`, the growth in the assay on DU-145 prostate is 22.8%; in the assay on K-562 leukemia, 10.2%; in the assay on MALME-3M melanoma, -41.2% (active); in the assay on MDA-MB-231 breast, -15.4% (active); in the assay with RXF 393 renal, 34%; in the assay with SF-268 CNS, 21.9%. Also, the growth was 17.3% with SF-295 CNS, 29.5% in the assay on SF-539 CNS, -0.265% (active) in the assay with UACC-257 melanoma and 22.7% with M14 melanoma.
In the case of `CCC(C)[C@H]1O[C@]2(CC[C@@H]1C)C[C@@H]1C[C@@H](C/C=C(\C)[C@@H](OC3C[C@H](OC)C(O[C@H]4C[C@H](OC)[C@@H](O)[C@H](C)O4)[C@H](C)O3)[C@@H](C)/C=C/C=C3\CO[C@@H]4[C@H](O)C(C)=C[C@@H](C(=O)O1)[C@]34O)O2` (stereo not given in full), the growth in the assay with DU-145 prostate was 22.1%; in the assay on K-562 leukemia, 14.1%; with MALME-3M melanoma it was 0.803% (active); in the assay on MDA-MB-231 breast it was -15.6% (active); in the assay on RXF 393 renal it was -23.1% (active); with SF-268 CNS it was 25.1%. The growth in the assay on SF-295 CNS was -36.7% (active); with SF-539 CNS, -15.4% (active); in the assay with UACC-257 melanoma it was 47.3%; in the assay with M14 melanoma, -73.1% (active).
